Source: the supplement of paper PMC11732987, “Enantioselective OTUD7B fragment discovery through chemoproteomics screening and high-throughput optimisation” (Communications Chemistry, 2025)

Tests used:
Test in all cases: log2 ratio of Biotin-Ahx-Ub-VS probe labelling (fragment/DMSO); higher = less target engagement (more negative = stronger competition), active = hit call of the paper (q ≤ 0.05, log2 ratio ≤ -1)
Details in all cases: compound concentration: 200 uM; treatment time: 3 h
USP34 = USP34 (UniProt Q70CQ2)
USP34, sequence (Q70CQ2 whole entry, the tested form may be a part): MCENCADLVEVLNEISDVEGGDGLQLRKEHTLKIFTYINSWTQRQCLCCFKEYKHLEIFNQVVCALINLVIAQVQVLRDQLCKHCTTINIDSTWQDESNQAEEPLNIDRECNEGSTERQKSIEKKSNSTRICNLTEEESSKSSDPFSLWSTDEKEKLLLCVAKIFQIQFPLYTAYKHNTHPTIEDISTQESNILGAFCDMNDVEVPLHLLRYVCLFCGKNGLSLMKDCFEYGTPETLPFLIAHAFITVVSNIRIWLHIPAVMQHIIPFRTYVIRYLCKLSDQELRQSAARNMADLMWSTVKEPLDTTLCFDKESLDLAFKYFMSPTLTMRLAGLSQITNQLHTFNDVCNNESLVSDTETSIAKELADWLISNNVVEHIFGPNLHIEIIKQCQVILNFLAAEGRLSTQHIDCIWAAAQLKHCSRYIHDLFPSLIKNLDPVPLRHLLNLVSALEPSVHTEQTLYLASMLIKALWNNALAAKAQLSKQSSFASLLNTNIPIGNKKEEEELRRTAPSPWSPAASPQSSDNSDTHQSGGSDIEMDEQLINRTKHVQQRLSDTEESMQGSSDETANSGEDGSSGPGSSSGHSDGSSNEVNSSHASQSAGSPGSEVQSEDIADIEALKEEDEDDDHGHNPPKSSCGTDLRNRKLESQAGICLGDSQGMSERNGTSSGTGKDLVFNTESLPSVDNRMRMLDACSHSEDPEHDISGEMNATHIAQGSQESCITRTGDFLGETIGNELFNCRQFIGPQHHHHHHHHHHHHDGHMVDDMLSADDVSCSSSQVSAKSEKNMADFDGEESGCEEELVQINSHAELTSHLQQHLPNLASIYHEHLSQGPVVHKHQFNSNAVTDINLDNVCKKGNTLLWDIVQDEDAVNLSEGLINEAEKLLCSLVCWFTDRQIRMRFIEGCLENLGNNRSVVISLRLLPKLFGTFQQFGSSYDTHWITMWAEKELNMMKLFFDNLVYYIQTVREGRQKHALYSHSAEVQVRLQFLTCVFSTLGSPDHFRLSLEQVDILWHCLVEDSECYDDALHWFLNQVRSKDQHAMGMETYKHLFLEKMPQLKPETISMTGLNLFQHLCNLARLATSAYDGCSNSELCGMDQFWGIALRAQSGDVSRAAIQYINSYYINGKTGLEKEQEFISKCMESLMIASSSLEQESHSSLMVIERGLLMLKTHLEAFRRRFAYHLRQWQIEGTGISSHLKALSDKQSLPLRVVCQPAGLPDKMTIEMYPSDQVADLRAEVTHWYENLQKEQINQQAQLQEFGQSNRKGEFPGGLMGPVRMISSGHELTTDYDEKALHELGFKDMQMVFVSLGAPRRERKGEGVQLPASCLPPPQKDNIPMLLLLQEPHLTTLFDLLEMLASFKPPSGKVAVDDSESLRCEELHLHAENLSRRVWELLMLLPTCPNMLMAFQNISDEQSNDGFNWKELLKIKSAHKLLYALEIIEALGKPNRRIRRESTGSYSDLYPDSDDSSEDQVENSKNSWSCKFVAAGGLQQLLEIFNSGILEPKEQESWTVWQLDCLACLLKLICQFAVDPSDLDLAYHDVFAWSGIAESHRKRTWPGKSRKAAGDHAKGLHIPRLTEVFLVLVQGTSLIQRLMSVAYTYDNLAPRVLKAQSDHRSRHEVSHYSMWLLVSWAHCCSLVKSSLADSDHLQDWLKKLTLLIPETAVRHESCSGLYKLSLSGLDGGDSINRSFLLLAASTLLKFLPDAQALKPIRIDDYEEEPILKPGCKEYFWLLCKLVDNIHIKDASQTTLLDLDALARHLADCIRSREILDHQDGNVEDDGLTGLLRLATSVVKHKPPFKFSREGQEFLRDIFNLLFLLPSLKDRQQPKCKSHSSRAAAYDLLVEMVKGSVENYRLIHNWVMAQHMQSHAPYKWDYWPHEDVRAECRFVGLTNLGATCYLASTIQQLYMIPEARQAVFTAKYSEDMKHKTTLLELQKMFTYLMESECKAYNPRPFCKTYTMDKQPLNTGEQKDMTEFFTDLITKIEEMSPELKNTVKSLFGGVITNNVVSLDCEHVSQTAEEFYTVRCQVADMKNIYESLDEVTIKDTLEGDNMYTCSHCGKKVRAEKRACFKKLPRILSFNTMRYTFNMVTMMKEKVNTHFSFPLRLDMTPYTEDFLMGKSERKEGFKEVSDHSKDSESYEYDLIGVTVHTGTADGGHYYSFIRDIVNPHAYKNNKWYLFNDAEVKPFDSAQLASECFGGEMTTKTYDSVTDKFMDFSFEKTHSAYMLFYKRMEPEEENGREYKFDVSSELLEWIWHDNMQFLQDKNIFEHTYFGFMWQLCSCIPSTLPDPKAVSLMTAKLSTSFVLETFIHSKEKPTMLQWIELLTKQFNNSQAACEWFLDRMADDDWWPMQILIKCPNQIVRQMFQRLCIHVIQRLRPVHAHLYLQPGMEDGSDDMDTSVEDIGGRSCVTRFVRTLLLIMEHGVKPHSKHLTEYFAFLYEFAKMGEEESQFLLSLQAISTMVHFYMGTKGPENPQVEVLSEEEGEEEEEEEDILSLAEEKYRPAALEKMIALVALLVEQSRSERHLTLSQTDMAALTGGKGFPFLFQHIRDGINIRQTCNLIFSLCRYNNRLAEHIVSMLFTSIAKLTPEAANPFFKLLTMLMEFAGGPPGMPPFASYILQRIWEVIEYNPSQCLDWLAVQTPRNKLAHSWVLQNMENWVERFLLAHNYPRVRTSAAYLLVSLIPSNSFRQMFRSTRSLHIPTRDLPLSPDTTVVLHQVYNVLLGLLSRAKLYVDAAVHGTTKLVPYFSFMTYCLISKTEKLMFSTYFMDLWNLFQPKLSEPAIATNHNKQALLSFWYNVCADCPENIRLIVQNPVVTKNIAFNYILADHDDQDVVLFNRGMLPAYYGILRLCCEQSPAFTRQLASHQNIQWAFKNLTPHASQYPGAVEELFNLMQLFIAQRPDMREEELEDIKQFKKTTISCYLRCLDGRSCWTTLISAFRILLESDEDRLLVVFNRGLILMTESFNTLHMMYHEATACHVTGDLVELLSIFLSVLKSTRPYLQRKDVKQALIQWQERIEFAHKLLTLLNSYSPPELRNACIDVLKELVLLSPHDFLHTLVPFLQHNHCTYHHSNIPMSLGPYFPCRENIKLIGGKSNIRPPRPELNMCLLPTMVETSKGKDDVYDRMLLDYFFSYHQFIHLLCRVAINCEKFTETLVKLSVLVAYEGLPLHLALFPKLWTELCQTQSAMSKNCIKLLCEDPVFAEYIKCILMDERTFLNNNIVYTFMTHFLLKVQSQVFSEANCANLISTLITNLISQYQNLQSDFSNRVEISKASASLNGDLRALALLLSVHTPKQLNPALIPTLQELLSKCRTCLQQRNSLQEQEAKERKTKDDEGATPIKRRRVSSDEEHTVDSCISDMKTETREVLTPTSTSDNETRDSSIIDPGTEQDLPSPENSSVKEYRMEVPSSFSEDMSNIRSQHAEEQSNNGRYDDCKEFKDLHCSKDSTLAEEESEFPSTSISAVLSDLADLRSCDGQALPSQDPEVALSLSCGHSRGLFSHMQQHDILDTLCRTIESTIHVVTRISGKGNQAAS
Procedure, shortened: (§1)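 Labelling with Biotin-Ahx-Ub-VS (0.5 µM final, 1 h) followed a 3 h triplicate treatment of HEK293T lysate (495 µg per sample, Tris/CHAPS/IGEPAL buffer with protease inhibitors) with fragment at 200 µM or vehicle. Labelled DUBs were NeutrAvidin-enriched, digested with LysC and trypsin, and run by diaPASEF LC-MS/MS. The values, average log2 fragment/vehicle ratios by unpaired t-test, come from global-median-normalised Spectronaut label-free quantities. Proteins with ≥2 unique peptides were used.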

USP36 = biological target: T1, USP36 (UniProt Q9P275)
T1 sequence (whole entry): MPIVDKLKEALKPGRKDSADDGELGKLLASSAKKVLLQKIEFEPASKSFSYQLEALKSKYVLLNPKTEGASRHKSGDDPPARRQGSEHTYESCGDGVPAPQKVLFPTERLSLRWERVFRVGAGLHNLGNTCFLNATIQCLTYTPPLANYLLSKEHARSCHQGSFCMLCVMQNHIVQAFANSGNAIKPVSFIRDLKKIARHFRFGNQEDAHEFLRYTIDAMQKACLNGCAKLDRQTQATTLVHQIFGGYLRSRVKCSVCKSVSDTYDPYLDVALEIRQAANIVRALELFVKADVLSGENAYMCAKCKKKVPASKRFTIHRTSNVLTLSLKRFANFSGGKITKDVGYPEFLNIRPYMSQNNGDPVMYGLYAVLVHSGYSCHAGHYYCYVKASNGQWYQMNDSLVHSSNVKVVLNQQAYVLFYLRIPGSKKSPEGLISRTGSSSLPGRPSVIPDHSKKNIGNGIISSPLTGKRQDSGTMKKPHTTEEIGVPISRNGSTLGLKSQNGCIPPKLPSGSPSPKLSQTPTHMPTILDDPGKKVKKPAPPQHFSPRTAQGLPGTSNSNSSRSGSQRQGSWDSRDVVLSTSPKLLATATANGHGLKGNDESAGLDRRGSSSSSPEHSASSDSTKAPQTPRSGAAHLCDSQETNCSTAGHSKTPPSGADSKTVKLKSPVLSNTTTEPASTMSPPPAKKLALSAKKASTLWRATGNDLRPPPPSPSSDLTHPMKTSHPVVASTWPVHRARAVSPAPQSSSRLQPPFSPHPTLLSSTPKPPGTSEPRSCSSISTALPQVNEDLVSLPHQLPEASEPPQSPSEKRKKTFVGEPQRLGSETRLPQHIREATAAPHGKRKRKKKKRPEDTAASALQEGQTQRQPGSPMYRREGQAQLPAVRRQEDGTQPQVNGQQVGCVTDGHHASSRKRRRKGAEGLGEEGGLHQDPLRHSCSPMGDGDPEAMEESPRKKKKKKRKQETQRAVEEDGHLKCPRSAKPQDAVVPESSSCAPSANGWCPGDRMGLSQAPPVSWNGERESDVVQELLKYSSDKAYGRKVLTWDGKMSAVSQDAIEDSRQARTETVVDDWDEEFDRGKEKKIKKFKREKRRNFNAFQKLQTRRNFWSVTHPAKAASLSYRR
Procedure, shortened: as §1

USP38 = biological target: T2, USP38 (UniProt Q8NB14)
T2 sequence (whole entry): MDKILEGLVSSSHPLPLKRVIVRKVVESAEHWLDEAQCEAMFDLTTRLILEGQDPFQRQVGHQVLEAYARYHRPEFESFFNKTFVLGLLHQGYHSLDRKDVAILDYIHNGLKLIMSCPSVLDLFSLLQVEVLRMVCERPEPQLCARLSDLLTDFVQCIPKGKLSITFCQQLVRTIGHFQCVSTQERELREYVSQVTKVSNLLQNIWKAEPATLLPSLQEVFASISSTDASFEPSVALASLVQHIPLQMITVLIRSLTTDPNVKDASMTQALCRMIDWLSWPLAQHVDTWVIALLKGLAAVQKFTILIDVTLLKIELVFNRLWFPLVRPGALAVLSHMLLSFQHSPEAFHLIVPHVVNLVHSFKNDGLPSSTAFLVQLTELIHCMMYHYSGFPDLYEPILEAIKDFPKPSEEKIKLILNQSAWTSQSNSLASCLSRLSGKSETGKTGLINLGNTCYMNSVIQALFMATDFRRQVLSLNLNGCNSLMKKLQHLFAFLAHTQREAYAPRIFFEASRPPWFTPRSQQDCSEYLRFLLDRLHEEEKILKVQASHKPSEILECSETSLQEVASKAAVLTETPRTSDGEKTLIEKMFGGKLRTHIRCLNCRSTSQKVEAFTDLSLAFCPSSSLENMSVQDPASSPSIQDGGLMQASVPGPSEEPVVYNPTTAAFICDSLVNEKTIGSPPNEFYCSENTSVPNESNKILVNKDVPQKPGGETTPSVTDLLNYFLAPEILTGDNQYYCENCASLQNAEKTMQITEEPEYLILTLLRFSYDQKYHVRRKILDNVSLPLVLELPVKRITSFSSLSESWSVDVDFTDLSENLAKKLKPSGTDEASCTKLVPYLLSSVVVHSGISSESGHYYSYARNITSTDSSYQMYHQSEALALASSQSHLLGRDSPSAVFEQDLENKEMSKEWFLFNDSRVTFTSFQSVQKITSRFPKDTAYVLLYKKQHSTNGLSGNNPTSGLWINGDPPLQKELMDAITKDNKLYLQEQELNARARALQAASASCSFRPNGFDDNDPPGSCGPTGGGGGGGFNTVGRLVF
Procedure, shortened: as §1

USP39 = biological target: T3, USP39 (UniProt Q53GS9)
T3 sequence (whole entry): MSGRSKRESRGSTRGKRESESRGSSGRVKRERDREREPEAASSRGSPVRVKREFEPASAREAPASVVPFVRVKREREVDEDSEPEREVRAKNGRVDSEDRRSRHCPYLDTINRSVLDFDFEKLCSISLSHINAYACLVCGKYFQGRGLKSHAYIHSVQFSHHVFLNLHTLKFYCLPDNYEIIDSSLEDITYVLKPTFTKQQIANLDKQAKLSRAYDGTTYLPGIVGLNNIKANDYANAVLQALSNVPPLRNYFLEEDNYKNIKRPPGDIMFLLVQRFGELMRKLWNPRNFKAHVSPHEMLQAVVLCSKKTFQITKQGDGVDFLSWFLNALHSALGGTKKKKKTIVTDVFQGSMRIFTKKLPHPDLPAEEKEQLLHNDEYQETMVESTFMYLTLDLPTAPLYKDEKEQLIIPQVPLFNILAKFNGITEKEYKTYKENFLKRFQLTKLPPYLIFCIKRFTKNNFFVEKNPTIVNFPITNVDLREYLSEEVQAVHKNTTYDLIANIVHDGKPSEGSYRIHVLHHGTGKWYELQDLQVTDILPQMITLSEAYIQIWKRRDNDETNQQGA
Procedure, shortened: as §1

USP4 = biological target: T4, USP4 (UniProt Q13107)
T4 sequence (whole entry): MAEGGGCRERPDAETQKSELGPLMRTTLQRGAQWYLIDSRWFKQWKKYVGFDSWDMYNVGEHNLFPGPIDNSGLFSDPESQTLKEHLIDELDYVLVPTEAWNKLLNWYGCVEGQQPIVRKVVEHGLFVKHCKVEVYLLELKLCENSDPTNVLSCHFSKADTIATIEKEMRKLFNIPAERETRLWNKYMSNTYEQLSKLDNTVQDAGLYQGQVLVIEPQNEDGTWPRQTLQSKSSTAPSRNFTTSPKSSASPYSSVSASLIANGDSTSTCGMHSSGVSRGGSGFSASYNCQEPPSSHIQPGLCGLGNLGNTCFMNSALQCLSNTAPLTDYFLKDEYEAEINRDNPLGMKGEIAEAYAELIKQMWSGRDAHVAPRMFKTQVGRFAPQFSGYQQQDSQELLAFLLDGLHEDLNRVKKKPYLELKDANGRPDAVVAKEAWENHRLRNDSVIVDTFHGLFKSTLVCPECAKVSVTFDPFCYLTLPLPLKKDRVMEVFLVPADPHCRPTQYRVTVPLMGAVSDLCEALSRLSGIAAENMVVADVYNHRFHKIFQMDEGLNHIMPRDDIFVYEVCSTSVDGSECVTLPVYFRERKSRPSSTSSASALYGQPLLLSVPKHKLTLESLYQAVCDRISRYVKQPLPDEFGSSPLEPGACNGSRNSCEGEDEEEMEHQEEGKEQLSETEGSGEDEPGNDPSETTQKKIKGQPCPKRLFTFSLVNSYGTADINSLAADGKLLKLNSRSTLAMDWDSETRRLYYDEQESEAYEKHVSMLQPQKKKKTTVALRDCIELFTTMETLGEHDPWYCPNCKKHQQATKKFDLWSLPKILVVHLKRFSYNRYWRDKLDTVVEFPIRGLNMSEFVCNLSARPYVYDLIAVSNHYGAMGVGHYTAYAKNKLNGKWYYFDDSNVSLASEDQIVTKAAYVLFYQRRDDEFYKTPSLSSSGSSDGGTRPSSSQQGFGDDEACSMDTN
Procedure, shortened: as §1

Measured: log2 ratio of Biotin-Ahx-Ub-VS probe labelling

Cc1n[nH]c(=O)c2c(NC(=O)CCl)oc(C)c12
inactive: USP34 -0.107 | USP36 0.103 | USP38 0.0131 | USP39 0.082 | USP4 0.0593
